About 2,000 (36%) of roughly 5,500 compounds were called active. Another 18% or so got no clear call; they are omitted. No stated cut-off is given here; in the data, active means normalized growth mostly below about 0.91 (no sharp cut-off); inconclusive means no clear call, values can overlap the other calls; inactive means mostly above about 0.92. This is one part of the list.
Experiment: chemical genetic growth profiling, strain panel (AID 1159580);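 further: tested at 20 µM; growth read once vehicle control cultures reached saturation at 30 °C; 1 = growth at the plate median or of vehicle wells; lower values mean less growth of the strain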
Settings: S. cerevisiae deletion strains, growth OD

Measured: normalized growth

Cc1nn(Cc2n[nH]c(=S)o2)c(C)c1Br
inactive: locus YAL013W, strain DEP1, active compounds read low 0.998 | locus YBR229C, strain ROT2, active compounds read low 0.993 | locus YDL101C, strain DUN1, active compounds read low 1 | locus YDR150W, strain NUM1, active compounds read low 0.933 | locus YEL061C, strain CIN8, active compounds read low 1.02 | locus YGR078C, strain PAC10, active compounds read low 0.981 | locus YHR030C, strain SLT2, active compounds read low 1.02 | locus YHR087W, strain rtc3, active compounds read low 0.983 | locus YJL187C, strain SWE1, active compounds read low 0.968 | locus YJR043C, strain POL32, active compounds read low 0.983 | locus YJR075W, strain HOC1, active compounds read low 0.979 | locus YKL190W, strain CNB1, active compounds read low 1.02 | locus YLR039C, strain RIC1, active compounds read low 1.02 | locus YLR058C, strain SHM2 (second series), active compounds read low 0.996 | locus YLR085C, strain ARP6, active compounds read low 1.09 | locus YLR262C, strain YPT6, active compounds read low 1.04 | locus YML094W, strain GIM5, active compounds read low 1.02 | locus YMR219W, strain ESC1, active compounds read low 0.996 | locus YMR263W, strain SAP30, active compounds read low 0.93 | locus YNL128W, strain TEP1, active compounds read low 1.01 | locus YNL153C, strain GIM3, active compounds read low 1.01 | locus YNL298W, strain CLA4 (second series), active compounds read low 1.05 | locus YNL322C, strain KRE1, active compounds read low 0.999 | locus YNR030W, strain Alg12, active compounds read low 1.01 | locus YPL055C, strain LGE1, active compounds read low 0.955 | locus YPL241C, strain CIN2, active compounds read low 1.02 | locus YPR135W, strain CTF4, active compounds read low 1.04
